According to the supplement of paper PMC10849652:
Of roughly 7,900 targets only a part is listed; those with a hit were picked by preference. About 0.6% of all pairs of compound and target were hits.

Compound: C1=CC=C(C=C1)[C@H](COC2=CC3=C(C=C2)NC(=O)N3)NC(=O)C4=CC=CN(C4=O)CC5=CC(=C(C=C5)F)F
Assay: log2 fold change, soluble protein after heating vs DMSO (PISA); higher = thermal stabilisation; K562 cells, 10 uM, 30 min; active = over 0.2 and 3.5 SD of the protein, either way, in both replicates (recomputed)
Method in brief: (§1)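 Values are thermal stability changes relative to control samples and are taken from duplicates. They are stated as log2 fold changes. Before quantification by TMTpro 16plex LC-MS/MS with equalised channel sums, K562 cells at 2×10^6 cells/mL were treated with 10 μM compound for 30 min, heated in aliquots for 3 min across 48°C-58°C, pooled, extracted in PBS with 0.5% NP-40 at 4°C, and centrifuged at 21,000xg for 90 min to give the soluble supernatant.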

Sequence of UniProt Q53T59 (Q53T59 whole entry, looked up): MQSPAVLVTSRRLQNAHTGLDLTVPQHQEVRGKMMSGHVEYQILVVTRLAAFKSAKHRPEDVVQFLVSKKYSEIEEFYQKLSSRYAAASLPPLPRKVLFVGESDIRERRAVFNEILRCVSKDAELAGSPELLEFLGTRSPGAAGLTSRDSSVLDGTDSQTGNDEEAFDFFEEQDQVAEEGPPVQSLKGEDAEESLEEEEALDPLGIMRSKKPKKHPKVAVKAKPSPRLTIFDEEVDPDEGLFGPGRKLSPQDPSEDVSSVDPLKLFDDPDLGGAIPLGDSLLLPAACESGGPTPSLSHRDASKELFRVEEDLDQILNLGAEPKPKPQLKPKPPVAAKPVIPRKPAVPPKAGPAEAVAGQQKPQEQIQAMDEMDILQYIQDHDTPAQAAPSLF
Sequence of UniProt Q13889 (Q13889 whole entry, looked up): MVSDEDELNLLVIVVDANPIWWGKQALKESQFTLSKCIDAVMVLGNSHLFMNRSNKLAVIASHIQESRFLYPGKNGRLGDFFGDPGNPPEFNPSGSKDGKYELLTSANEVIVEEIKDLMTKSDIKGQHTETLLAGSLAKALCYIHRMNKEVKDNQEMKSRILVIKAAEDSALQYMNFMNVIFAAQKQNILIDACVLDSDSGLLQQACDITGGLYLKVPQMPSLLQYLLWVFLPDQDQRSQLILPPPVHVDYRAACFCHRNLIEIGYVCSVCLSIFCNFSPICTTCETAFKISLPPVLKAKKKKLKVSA
Sequence of UniProt Q9NP66 (Q9NP66 whole entry, looked up): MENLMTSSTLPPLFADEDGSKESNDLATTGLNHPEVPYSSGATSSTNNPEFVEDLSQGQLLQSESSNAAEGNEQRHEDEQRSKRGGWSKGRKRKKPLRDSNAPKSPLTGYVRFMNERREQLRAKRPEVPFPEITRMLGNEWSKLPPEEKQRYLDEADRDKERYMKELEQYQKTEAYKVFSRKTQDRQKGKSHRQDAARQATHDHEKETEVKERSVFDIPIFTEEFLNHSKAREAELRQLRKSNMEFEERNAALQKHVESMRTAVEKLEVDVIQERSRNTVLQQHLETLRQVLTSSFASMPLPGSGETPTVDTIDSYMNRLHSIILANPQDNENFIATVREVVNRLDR
Sequence of UniProt Q53FT3 (Q53FT3 whole entry, looked up): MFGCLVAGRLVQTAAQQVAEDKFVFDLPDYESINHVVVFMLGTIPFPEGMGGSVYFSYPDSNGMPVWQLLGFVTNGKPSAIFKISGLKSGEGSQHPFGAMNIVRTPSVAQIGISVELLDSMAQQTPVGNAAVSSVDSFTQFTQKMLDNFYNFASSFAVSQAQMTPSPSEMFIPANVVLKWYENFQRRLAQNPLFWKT
Sequence of UniProt Q03013 (Q03013 whole entry, looked up): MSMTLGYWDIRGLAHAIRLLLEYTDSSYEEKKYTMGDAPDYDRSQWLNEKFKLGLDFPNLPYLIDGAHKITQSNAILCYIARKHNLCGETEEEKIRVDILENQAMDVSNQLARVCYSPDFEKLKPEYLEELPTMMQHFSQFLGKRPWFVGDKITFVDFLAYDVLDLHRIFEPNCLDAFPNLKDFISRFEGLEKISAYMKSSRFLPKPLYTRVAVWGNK
Sequence of UniProt Q92664 (Q92664 whole entry, looked up): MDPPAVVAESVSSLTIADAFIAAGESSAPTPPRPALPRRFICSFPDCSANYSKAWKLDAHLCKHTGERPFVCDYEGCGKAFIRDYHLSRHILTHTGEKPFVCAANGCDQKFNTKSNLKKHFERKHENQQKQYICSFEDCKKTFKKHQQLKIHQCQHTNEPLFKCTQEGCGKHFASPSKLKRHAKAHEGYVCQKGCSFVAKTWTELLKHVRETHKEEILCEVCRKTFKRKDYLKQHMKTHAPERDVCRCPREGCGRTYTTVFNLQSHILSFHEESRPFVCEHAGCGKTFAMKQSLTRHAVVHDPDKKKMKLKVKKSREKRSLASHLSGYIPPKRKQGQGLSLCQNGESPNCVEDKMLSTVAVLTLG
Sequence of UniProt Q14687 (Q14687 whole entry, looked up): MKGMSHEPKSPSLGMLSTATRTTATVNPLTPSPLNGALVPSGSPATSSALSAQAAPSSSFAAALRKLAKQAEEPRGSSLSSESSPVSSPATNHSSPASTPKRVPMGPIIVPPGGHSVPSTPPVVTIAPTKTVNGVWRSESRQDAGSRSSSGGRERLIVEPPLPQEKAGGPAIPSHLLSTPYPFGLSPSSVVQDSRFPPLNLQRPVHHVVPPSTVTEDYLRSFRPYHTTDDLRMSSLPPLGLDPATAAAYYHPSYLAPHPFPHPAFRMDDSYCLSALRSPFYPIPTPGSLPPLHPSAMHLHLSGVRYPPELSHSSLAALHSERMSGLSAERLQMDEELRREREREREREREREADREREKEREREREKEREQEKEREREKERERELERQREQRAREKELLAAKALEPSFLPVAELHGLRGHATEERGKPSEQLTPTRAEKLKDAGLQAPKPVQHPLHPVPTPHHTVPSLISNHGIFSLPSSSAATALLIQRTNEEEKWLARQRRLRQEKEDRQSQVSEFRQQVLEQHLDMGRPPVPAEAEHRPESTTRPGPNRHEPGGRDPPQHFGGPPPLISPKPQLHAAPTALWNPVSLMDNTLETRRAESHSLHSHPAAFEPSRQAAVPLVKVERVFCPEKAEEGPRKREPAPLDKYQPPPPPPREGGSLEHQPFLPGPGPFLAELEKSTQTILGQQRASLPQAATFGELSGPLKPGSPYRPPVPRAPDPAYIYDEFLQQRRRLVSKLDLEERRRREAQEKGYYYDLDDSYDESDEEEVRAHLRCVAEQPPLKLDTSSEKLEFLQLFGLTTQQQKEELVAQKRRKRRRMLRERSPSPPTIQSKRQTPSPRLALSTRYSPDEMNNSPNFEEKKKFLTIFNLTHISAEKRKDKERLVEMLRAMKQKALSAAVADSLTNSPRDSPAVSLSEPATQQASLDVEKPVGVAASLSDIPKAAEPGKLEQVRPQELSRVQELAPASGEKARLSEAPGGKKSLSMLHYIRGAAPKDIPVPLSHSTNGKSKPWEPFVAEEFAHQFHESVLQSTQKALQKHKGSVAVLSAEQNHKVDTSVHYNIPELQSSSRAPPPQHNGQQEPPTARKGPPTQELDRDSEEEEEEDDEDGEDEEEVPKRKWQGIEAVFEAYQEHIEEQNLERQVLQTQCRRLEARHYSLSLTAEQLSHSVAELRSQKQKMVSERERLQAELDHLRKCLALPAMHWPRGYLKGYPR
Sequence of UniProt O14893 (O14893 whole entry, looked up): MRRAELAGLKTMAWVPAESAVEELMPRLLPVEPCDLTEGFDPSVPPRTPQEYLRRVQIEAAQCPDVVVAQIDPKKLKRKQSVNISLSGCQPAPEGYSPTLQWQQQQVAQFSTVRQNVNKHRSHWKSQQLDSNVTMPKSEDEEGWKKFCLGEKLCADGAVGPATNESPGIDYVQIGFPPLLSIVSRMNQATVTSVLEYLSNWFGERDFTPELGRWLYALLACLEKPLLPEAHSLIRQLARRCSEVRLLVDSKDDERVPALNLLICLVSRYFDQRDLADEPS
Sequence of UniProt Q53R41 (Q53R41 whole entry, looked up): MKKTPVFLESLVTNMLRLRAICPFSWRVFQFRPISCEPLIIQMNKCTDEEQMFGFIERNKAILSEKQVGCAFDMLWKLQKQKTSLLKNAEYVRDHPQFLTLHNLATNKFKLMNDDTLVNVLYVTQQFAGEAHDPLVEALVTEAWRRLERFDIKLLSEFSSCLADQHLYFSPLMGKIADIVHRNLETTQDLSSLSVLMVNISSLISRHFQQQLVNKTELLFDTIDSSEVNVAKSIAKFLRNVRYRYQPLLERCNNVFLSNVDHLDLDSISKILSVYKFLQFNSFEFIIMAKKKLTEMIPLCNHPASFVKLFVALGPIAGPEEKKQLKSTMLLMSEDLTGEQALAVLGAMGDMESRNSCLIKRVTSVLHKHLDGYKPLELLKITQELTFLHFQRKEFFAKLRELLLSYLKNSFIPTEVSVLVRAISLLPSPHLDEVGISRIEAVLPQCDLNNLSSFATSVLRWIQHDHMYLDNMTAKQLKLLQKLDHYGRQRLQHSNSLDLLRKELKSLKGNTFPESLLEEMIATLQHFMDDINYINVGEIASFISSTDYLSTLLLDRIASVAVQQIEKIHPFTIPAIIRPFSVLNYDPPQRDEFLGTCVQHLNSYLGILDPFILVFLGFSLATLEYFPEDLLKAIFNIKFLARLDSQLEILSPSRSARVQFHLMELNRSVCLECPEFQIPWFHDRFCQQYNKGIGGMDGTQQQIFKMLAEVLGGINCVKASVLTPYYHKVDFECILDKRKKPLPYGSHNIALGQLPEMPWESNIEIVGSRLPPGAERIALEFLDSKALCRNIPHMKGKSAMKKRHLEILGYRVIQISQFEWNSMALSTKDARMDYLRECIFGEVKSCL
Sequence of UniProt Q92917 (Q92917 whole entry, looked up): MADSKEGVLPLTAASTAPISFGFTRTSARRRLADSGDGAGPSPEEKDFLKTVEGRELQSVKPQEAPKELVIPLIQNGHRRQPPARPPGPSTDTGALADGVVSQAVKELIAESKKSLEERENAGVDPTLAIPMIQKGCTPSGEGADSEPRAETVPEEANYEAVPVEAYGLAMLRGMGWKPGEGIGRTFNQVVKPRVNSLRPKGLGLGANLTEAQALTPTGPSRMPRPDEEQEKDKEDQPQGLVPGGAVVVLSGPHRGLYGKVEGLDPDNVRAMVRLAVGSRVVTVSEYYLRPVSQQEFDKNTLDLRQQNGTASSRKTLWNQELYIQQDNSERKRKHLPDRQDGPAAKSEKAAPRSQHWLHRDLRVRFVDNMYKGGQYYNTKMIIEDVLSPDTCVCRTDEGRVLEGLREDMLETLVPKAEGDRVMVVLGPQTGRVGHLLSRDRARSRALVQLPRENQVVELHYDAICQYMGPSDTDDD
Sequence of UniProt P0C0S5 (P0C0S5 whole entry, looked up): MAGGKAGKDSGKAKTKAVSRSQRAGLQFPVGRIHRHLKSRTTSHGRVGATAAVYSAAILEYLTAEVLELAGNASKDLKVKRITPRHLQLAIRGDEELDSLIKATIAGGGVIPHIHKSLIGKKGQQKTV
Sequence of UniProt Q9Y3D6 (Q9Y3D6 whole entry, looked up): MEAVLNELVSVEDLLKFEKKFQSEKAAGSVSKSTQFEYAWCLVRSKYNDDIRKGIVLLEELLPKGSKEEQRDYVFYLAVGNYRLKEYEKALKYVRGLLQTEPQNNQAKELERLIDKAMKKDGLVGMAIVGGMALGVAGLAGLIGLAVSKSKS

Row | Target | log2 fold change
1 | FYB1 isoform 3 (UniProt O15117) | -0.09 (inactive)
2 | ICMT (UniProt O60725) | 0.047 (inactive)
3 | GTF3A (UniProt Q92664) | 0.002 (inactive)
4 | HOMER1 (UniProt Q86YM7) | -0.08 (inactive)
5 | GOLGA6B (UniProt A6NDN3) | 0.043 (inactive)
6 | HNRNPK isoform 3 (UniProt P61978) | 0.014 (inactive)
7 | FASTKD1 (UniProt Q53R41) | -0.038 (inactive)
8 | GPKOW (UniProt Q92917) | -0.133 (inactive)
9 | HS1BP3 (UniProt Q53T59) | -0.046 (inactive)
10 | GEMIN2 (UniProt O14893) | 0.044 (inactive)
11 | GAPVD1 isoform 6 (UniProt Q14C86) | -0.09 (inactive)
12 | H3-3A (UniProt P84243) | -0.004 (inactive)
13 | GUSB (UniProt P08236) | 0.019 (inactive)
14 | HMG20A (UniProt Q9NP66) | 0.07 (inactive)
15 | GSE1 (UniProt Q14687) | -0.151 (inactive)
16 | GTF2H3 (UniProt Q13889) | 0.062 (inactive)
17 | FIS1 (UniProt Q9Y3D6) | 0.047 (inactive)
18 | GPS2 (UniProt Q13227) | 0.015 (inactive)
19 | GSTM4 (UniProt Q03013) | 0.064 (inactive)
20 | HIKESHI (UniProt Q53FT3) | 0.014 (inactive)
21 | H2AZ1 (UniProt P0C0S5) | 0.12 (inactive)
22 | GALNT11 (UniProt Q8NCW6) | -0.027 (inactive)
23 | IDH3A isoform 2 (UniProt P50213) | 0.118 (inactive)
24 | FHOD1 (UniProt Q9Y613) | -0.033 (inactive)
25 | HDAC7 isoform 5 (UniProt Q8WUI4) | -0.008 (inactive)

Compound: CC1=C(SC2=C1C(=N[C@H](C3=NN=C(N32)C)CC(=O)N)C4=CC=C(C=C4)Cl)C
Assay: as above
Method in brief: as §1

Row | Target | log2 fold change
26 | GTF3A (UniProt Q92664) | -0.001 (inactive)
27 | HNRNPUL1 (UniProt M0R247) | 0.079 (inactive)
28 | FMR1 (UniProt Q06787) | -0.237 (inactive)
29 | HOMER1 (UniProt Q86YM7) | 0.035 (inactive)
30 | FASTKD1 (UniProt Q53R41) | 0.151 (inactive)
31 | FCHO1 (UniProt O14526) | 0.013 (inactive)
32 | GPKOW (UniProt Q92917) | 0.078 (inactive)
33 | GREB1 (UniProt Q4ZG55) | 0.095 (inactive)
34 | HS1BP3 (UniProt Q53T59) | 0.087 (inactive)
35 | GEMIN2 (UniProt O14893) | 0.013 (inactive)
36 | GAPVD1 isoform 6 (UniProt Q14C86) | 0.008 (inactive)
37 | H3-3A (UniProt P84243) | 0.053 (inactive)
38 | GAK (UniProt O14976) | 0.095 (inactive)
39 | FIZ1 (UniProt Q96SL8) | -0.297 (inactive)
40 | GUSB (UniProt P08236) | -0.057 (inactive)
41 | HMG20A (UniProt Q9NP66) | -0.085 (inactive)
42 | GSE1 (UniProt Q14687) | 0.029 (inactive)
43 | GTF2H3 (UniProt Q13889) | 0.065 (inactive)
44 | FIS1 (UniProt Q9Y3D6) | 0.021 (inactive)
45 | GSTM4 (UniProt Q03013) | 0.063 (inactive)
46 | HIKESHI (UniProt Q53FT3) | 0.12 (inactive)
47 | GAB2 (UniProt Q9UQC2) | 0.153 (inactive)
48 | H2AZ1 (UniProt P0C0S5) | -0.153 (inactive)
49 | GALNT11 (UniProt Q8NCW6) | 0.096 (inactive)
50 | IDH3A isoform 2 (UniProt P50213) | 0.251 (inactive)
51 | FOXO3 (UniProt O43524) | 0.065 (inactive)
52 | FHOD1 (UniProt Q9Y613) | -0.065 (inactive)
53 | HDAC7 isoform 5 (UniProt Q8WUI4) | 0.039 (inactive)

Compound: CC1=C2C(=CC=C1)N=C(N(C2=O)C3=CC=CC=C3C)CN4C=NC5=C(N=CN=C54)N
Assay: as above
Method in brief: as §1

Row | Target | log2 fold change
54 | FYB1 isoform 3 (UniProt O15117) | 0.005 (inactive)
55 | ICMT (UniProt O60725) | 0.115 (inactive)
56 | GTF3A (UniProt Q92664) | 0.08 (inactive)
57 | IGF2 isoform 3 (UniProt P01344) | 0.077 (inactive)
58 | HOMER1 (UniProt Q86YM7) | 0.02 (inactive)
59 | GOLGA6B (UniProt A6NDN3) | 0.19 (inactive)
60 | HNRNPK isoform 3 (UniProt P61978) | 0.074 (inactive)
61 | FASTKD1 (UniProt Q53R41) | 0.013 (inactive)
62 | FCHO1 (UniProt O14526) | 0.125 (inactive)
63 | GPKOW (UniProt Q92917) | 0.076 (inactive)
64 | GREB1 (UniProt Q4ZG55) | 0.175 (inactive)
65 | HS1BP3 (UniProt Q53T59) | -0.001 (inactive)
66 | GEMIN2 (UniProt O14893) | -0.049 (inactive)
67 | GAPVD1 isoform 6 (UniProt Q14C86) | 0.097 (inactive)
68 | H3-3A (UniProt P84243) | 0.154 (inactive)
69 | GAK (UniProt O14976) | -0.032 (inactive)

Row | Target | log2 fold change
70 | FIZ1 (UniProt Q96SL8) | -0.097 (inactive)
71 | GUSB (UniProt P08236) | -0.048 (inactive)
72 | HMG20A (UniProt Q9NP66) | 0.048 (inactive)
73 | GSE1 (UniProt Q14687) | 0.008 (inactive)
74 | GTF2H3 (UniProt Q13889) | 0.099 (inactive)
75 | FIS1 (UniProt Q9Y3D6) | 0.035 (inactive)
76 | GPS2 (UniProt Q13227) | 0 (inactive)
77 | GSTM4 (UniProt Q03013) | -0.114 (inactive)
78 | HIKESHI (UniProt Q53FT3) | 0.149 (inactive)
79 | GAB2 (UniProt Q9UQC2) | -0.059 (inactive)
80 | FCF1 (UniProt Q9Y324) | -0.362 (inactive)
81 | H2AZ1 (UniProt P0C0S5) | -0.247 (inactive)
82 | GALNT11 (UniProt Q8NCW6) | 0.093 (inactive)
83 | FOXO3 (UniProt O43524) | 0.012 (inactive)
84 | FHOD1 (UniProt Q9Y613) | 0.086 (inactive)
85 | HDAC7 isoform 5 (UniProt Q8WUI4) | -0.004 (inactive)
